# Compound activity: PubChem, several laboratories
# Only some compounds are listed: those with a hit (about 2.4% of all), similar ones and a draw of the others.
# S1P3 antag = S1P3 (human) receptor antagonism. CHO S1P3 NFAT-BLA reporter, FRET fluorescence, antagonist mode. 170,000 compounds, 0.27% hits. inhibition, % at 4.98 µM. Q99500;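 active = inhibition above the plate cutoff, the mean inhibition of test wells on that plate plus 3 SD, cut at about 28% in these data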;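 also: cells challenged with S1P at its EC80 of 0.8 µM; blue over green emission ratio from cleaved BLA substrate after 4 h stimulation; 0% = S1P-stimulated wells and 100% = unstimulated DMSO-only wells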
# Target sequence (Q99500 whole entry, looked up): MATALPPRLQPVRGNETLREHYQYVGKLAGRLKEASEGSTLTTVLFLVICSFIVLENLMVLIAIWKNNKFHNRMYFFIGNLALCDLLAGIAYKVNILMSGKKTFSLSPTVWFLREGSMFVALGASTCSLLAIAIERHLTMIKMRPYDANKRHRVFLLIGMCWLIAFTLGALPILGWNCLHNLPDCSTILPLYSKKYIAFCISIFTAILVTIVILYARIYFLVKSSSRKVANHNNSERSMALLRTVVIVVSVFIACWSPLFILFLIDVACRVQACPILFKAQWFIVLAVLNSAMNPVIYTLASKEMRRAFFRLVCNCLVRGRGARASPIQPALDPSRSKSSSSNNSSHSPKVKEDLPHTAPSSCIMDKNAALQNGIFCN
# Insulin prom inh = TRM-6 insulin promoter activity inhibition; inhibition, % at 2 µM; 130,000 compounds, 0.9% hits; TRM-6 cells (human fetal islet line), insulin promoter-eGFP reporter, imaging; reporter expression induced with tamoxifen;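 active = inhibition above the mean plus 3 SD, with well images judged a real hit on visual review, cut at about 60% in these data, passing the limit was not always enough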
# S1P4 antagonist = blocks the human S1P4 receptor | inhibition, % at 4.98 µM | S1P4-expressing cells, antagonist mode, reporter read-out | 220,000 compounds, 0.26% hits; in the data active = inhibition above about 29%;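 also: 0% = wells stimulated with agonist and 100% = vehicle wells without agonist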
# S1P4 agonist = activates the human S1P4 receptor. O95977. S1P4-expressing cell line, agonist reporter assay. activation, % at 4.98 µM. 220,000 compounds, 0.35% hits. AID 1509; in the data active = activation above about 11%;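 also: 0% = DMSO vehicle and 100% = reference agonist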
# EP2 modulator = modulators of human EP2 prostaglandin E2 receptor; P43116; EP2-expressing cells, cAMP HTRF FRET, PGE2 co-stimulation; induction, % at 25 µM; 260,000 compounds, 0.83% hits;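 active = compounds whose cAMP rise, as percent of the full-agonist control response, exceeds 60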;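 also: rat C6 glioma line stably carrying human EP2 under a CMV promoter; the protocol text gives 20 µM as final concentration; 100% = response of wells given 1 µM PGE2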
# EP2 antag = inhibitors of human EP2 prostaglandin E2 receptor; 260,000 compounds, 0.52% hits; AID 1422; inhibition, % at 25 µM; P43116; C6 glioma cells expressing human EP2, cAMP TR-FRET; cells stimulated with saturating PGE2;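 active = percent inhibition above 40 after rounding to a whole number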;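 also: rat C6 glioma host cells with rolipram phosphodiesterase inhibitor present; the protocol text gives 20 µM as final concentration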
# * hit, by the source's call; i = inactive; x = not tested or not shown.
SMILES,S1P3 antag,Insulin prom inh,S1P4 antagonist,S1P4 agonist,EP2 modulator,EP2 antag
CCN(Cc1ccccc1)Cc1nc(CCc2ccccc2)no1,7,x,5,0,-8,5
CCc1nnc(NS(=O)(=O)c2ccc(NC(=S)NC(=O)/C=C/c3ccc(C(C)C)cc3)cc2)s1,x,-31,2,0,-17,3
CN(Cc1cc(C(C)(C)C)cc(Br)c1O)Cc1cc(C(C)(C)C)cc(Br)c1O,x,x,x,x,5,43*
Cc1sc2nc(C3CC3)nc(SCC(=O)Nc3ccc(N(C)C)cc3)c2c1C,x,x,x,x,65*,16
CCOC(=O)c1c(-c2ccc(OC)c(OC)c2)csc1NC(=O)CC,x,x,x,x,4,9
CCN1C(=O)c2cccc3c(NC(=O)C(C)(C)C)ccc1c23,4,3,3,0,-11,50*
O=C(NC1CCCCCC1)C(=S)NCCc1ccccc1,0,x,12,-1,-30,5
Cc1cc(C)c2c(n1)nn1c(N3CCC(C(N)=O)CC3)cc(C)nc21,x,x,x,x,-6,x
O=c1[nH]ncc(NC2CCCCC2)c1Cl,x,x,x,x,-12,6
Cc1ccc(C(=N)c2ccccc2Cc2cccc3ccccc23)c2ccccc12,x,x,x,x,39,40*
Fc1ccccc1C(c1nnnn1C1CCCC1)N1CCN(C2CCCC2)CC1 (stereo unspecified),x,x,x,x,-1,8
CCc1cc2cccc(C)c2nc1SCC(=O)Nc1cc(OC)ccc1OC,x,x,x,x,63*,14
CCOC(=O)c1cnc2c(C)cccc2c1NCc1ccco1,x,68*,0,1,37,7
CC[n+]1c(/C=C2\Sc3cc(C)ccc3N2C)ccc2ccccc21,x,x,x,x,-44,45*
NC(=O)c1cccnc1Nc1cccc(F)c1,7,87*,-5,0,-13,2
Cc1cc(NC(=O)CCC(=O)N(CC(=O)NC2CCCC2)Cc2ccc(F)cc2)no1,63*,-18,-7,0,5,10
Cc1cc(NC(=O)c2sccc2C)n(-c2nc3ccccc3[nH]2)n1,-3,x,-1,1,24,6
Cc1noc(C)c1C(=O)Nc1nnc(-c2ccccc2)s1,-6,x,102*,-1,-15,25
Cc1ccccc1-c1nnc(NC(=O)c2ccc3nccnc3c2)s1,x,x,x,x,-45,6
CCNc1nc(NC(C)C)nc(OCC)n1,x,72*,8,-1,17,12
FC(F)(F)c1nc2nc(Cl)c(Cl)nc2n1CCCN1CCOCC1,x,x,x,x,7,46*
CC(=O)c1sc(C(=O)O)c(-c2ccco2)c1-c1ccco1,6,x,14,-2,-36,43*
COc1ccccc1C1C2=C(N=C3SCC(=O)N31)c1ccccc1CC2 (stereo unspecified),-7,16,-31,1,-5,3
Cc1ccc(-n2c(C3CC3c3ccc(Cl)cc3)n[nH]c2=S)cc1 (stereo unspecified),x,7,-19,1,48,3
Cc1cc(NC(=O)COc2ccc(N(C)S(=O)(=O)c3ccccc3)cc2)no1,-14,79*,-8,1,-25,10
SMILES,S1P3 antag,Insulin prom inh,S1P4 antagonist,S1P4 agonist,EP2 modulator,EP2 antag
COC(=O)c1[nH]c2ccc(C)cc2c1NS(=O)(=O)c1ccc(F)c(C)c1,24,42,-14,0,63*,x
COc1cc2oc(=O)c(Br)c(C)c2c(OC)c1OC,6,x,8,-2,44,44*
CNC(=S)N(Cc1ccc(F)cc1)Cc1cc2cc(OC)ccc2[nH]c1=O,x,x,x,x,-32,4
O=C(Nc1cccc(-c2cn3ccccc3n2)c1)c1cccc(Cl)c1,x,63,-17,-1,-14,61*
COc1ccccc1NC(=O)c1sc2nc(-c3ccco3)ccc2c1N,-7,14,-11,2,9,12
COCCNC(=O)CCCn1c(=O)c2cc(OC)c(OC)cc2n(CC(=O)NCCC2=CCCCC2)c1=O,-15,75*,-10,-2,22,7
CC(C)CN(CC(C)C)c1nc(N)c(C#N)c(CC#N)c1C#N,94*,41,9,1,27,-1
CCOC(=O)/C=C(\C)Sc1cc(O)c2ccccc2c1O,0,x,-4,2,-52,69*
CCOC(=O)/C(=N/Nc1ccccc1)c1csc(Nc2ccccc2)n1,x,-8,2,2,20,13
CC(C)(C)c1c2c(c(C(C)(C)C)c3c1OCN(Cc1ccccc1)C3)OCN(Cc1ccccc1)C2,x,x,x,x,-32,80*
CCc1cccc(N(C(=O)c2csnn2)C(C(=O)NC(C)(C)CC)c2cccs2)c1 (stereo unspecified),x,x,x,x,37,1
COc1ccc2cc1Oc1ccc(cc1)C[C@H]1c3cc(c(OC)cc3CCN1C)Oc1c(OC)c(OC)cc3c1[C@@H](C2)N(C)CC3,x,x,x,x,-12,59*
O=C(NC1CCCCC1)C(c1ccncc1)N(C(=O)Cc1cccs1)c1ccc(F)cc1 (stereo unspecified),x,x,x,x,-16,9
CC1=NOC(=O)/C1=C\c1ccc(-c2ccccc2Br)o1,-5,-14,-7,0,14,44*
O=C(CSc1nnc(-c2cccnc2)n1Cc1ccco1)N1c2ccccc2Sc2ccccc21,91*,-43,1,-2,-6,7
CCn1c(COc2ccccc2OC)nnc1SCC(=O)Nc1nc(C)cs1,x,x,x,x,3,10
FC(F)(F)c1cnc(Sc2nc3nccc(-c4ccc(Cl)cc4)n3n2)c(Cl)c1,x,-39,-6,0,32,x
CC(C)N(C(=O)Cn1c(SCC(=O)N2CCCCC2)nc2ccccc21)C(C)C,x,x,x,x,-7,4
COc1cccc(C(=O)COc2ccccc2-c2ccccc2)c1,-1,18,7,-1,61*,8
COc1ccc(CC(=O)NCc2ccc3c(c2)OCO3)cc1,x,35,3,1,30,6
CC(=O)Nc1ccc2nc(-c3ccco3)[nH]c2c1,-9,36,-15,0,-9,6
CCOc1cc(S(=O)(=O)n2c(C)nc3ccccc32)ccc1Cl,x,x,x,x,80*,10
COC(=O)NCC(c1cccnc1)N1CCN(c2ccccc2OC)CC1 (stereo unspecified),-1,-79,-1,-1,18,2
CC1=C(C(=O)Nc2ccccc2C)C(c2ccc(C)o2)n2c(s/c(=C/c3ccccc3)c2=O)=N1 (stereo unspecified),x,77*,2,-2,24,21
COC(=O)CSc1cnc2ccccc2n1,x,46,3,1,14,2
CCOC(=O)C1=C(N)OC2=C(C(=O)CC(C)(C)C2)C1c1ccc(C)s1 (stereo unspecified),-11,-64,14,-1,38,4
O=C(CCC(=O)N1CCN(S(=O)(=O)c2ccc3ccccc3c2)CC1)Nc1cc(Cl)cc(Cl)c1,-2,x,-8,0,-23,5
